# Most compounds without a hit are left out; they make up all but 5% or so of the library.
# SENP7 inh: SENP7 protease inhibition; recombinant SENP7, Z-RLRGG-aminoluciferin luminescence, 40 min; inhibition, % at 5 µM; AID 434973; 330,000 compounds, 1.5% hits;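 active = inhibition above about 50% at the single test dose, limit read from the data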;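 note: plate controls were DMSO with enzyme for no effect and no enzyme buffer wells for full effect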
# SENP8 block-1: inhibitors of human SENP8 protease | Q96LD8 | recombinant SENP8, Nedd8 substrate fluorescence | inhibition, % at 20 µM | 360,000 compounds, 0.64% hits | AID 602440; in the data active = inhibition mostly above about 40%, no sharp cut-off; inactive = mostly below about 27%
# SENP8 block-2: blocks the human protease SENP8. purified SENP8, Z-RLRGG-aminoluciferin cleavage, luminescence. inhibition, % at 10 µM. 330,000 compounds, 1.2% hits. Q96LD8; in the data active = inhibition above about 50%
# SENP6 inh: SENP6 protease inhibition; Recombinant SENP6 catalytic domain, aminoluciferin luminescence; inhibition, % at 10 µM; 330,000 compounds, 1.8% hits;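 active = inhibition above about 50% at the single tested dose, limit read from the data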;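 note: plate controls were DMSO wells with enzyme for no effect and DMSO wells lacking enzyme for full effect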
# AHR activator: human AHR activation | AHR-responsive luciferase reporter cells, luminescence | activation, % at 5 µM | 320,000 compounds, 2.5% hits | AID 2796; in the data active = activation above about 47%;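 note: 0% = vehicle wells and 100% = reference agonist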
# EBI2 block: EBI2 (human) antagonism. P32249. 360,000 compounds, 0.81% hits. EBI2 beta-arrestin recruitment, luminescence, 7a,25-OHC stimulated. inhibition, % at 5 µM; in the data active = inhibition above about 38%;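 note: enzyme fragment complementation signal reports receptor beta-arrestin coupling in cells; 0% = agonist plus DMSO wells and 100% = wells without agonist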
# Target sequence (P32249 whole entry, looked up, the tested form may be a part): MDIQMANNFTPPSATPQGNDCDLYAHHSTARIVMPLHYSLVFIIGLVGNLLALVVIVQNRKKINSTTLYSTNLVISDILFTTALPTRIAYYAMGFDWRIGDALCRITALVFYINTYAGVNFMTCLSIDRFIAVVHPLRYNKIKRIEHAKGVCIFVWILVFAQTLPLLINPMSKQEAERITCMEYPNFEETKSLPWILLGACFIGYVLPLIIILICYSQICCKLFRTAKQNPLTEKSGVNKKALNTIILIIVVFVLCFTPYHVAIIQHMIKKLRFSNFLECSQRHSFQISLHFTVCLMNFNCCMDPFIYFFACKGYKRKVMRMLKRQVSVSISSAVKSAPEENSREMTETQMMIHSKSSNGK
# Numbers without * were called inactive; i = inactive; x = no result shown.
SMILES,SENP7 inh,SENP8 block-1,SENP8 block-2,SENP6 inh,AHR activator,EBI2 block
O=C(C(=O)N1CCN(c2ccccc2)CC1)c1ccco1,x,12.2,x,x,x,-2.3
O=C(COc1ccc(S(=O)(=O)N2CCOCC2)cc1)Nc1ccccc1C(F)(F)F,-8.2,15.1,9.0,2.6,0.0,-9.3
COC(CNC(=O)CNC(=S)N(Cc1ccccc1)Cc1cccnc1)OC,5.1,15.7,-10.0,-18.7,-0.3,0.8
Nc1c(C(=O)NCc2ccc(F)cc2)c2nc3ccccc3nc2n1CCCN1CCOCC1,57.3*,-250.5,80.2*,78.2*,-3.1,27.4
NCC(c1ccc(Cl)cc1Cl)c1c[nH]c2ccccc12 (stereo unspecified),2.3,19.8,-4.2,-25.5,65.2*,-4.4
COc1ccccc1NC(=O)c1c[nH]c2ccccc12,-0.2,13.6,-4.1,13.1,60.5*,7.2
Cc1oc2cc(O)ccc2c(=O)c1Oc1ccccc1Br,-2.0,-353.8,3.2,-9.3,59.2*,-2.6
CCC(COC(=O)c1ccccc1)Oc1cc(NCc2ccccc2)c2ncn(C(C)C)c2c1 (stereo unspecified),-0.1,43.9*,-5.5,-9.3,15.9,14.8
CCn1c2ccccc2c2nc3cc(C(=O)O)ccc3nc21,x,-314.1,x,x,x,-5.7
COc1cc(NC(=S)N2CCN(S(=O)(=O)c3ccc(C)cc3)CC2)cc(OC)c1,-4.2,-7.8,8.1,7.7,6.1,14.0
CCn1c(=O)c(C(=O)NCc2ccccc2)c(O)c2ccccc21,-4.2,-25.7,-4.9,-9.0,6.8,-6.7
CSCCC(NC(C)=O)C(=O)Oc1ccc2c3c(c(=O)oc2c1)CCCC3 (stereo unspecified),x,-282.8,x,x,x,-2.9
N#Cc1cccc(NC(=O)c2cc(C3CCCCN3S(=O)(=O)c3cccc4cccnc34)on2)c1 (stereo unspecified),x,9.7,x,x,x,5.7
C=CCc1ccc(O)c(-c2ccc(O)c(CC=C)c2)c1,-5.3,-2.7,2.8,-11.3,0.7,12.7
COc1cccc(/C=N/NC(=O)c2cnn(-c3ccccc3)c2N)c1,80.9*,-17.4,71.4*,83.4*,68.2*,2.8
CSc1ccc(-c2nc3cnccn3c2Nc2ccc3c(c2)OCO3)cc1,-0.6,-208.3,-10.8,5.7,188.4*,32.4
Cc1cccc(-n2nnc3cnn(C)c3c2=O)c1,8.2,17.3,6.2,1.1,59.7*,-8.0
C/C(=N\NC(=O)c1c[nH]c2ccccc12)c1ccc2c(c1)OCO2,1.0,5.1,-11.3,-29.6,93.3*,0.3
Cc1ccsc1C(=O)N1CCC1(C)C(=O)NS(=O)(=O)c1ccc(Br)cc1 (stereo unspecified),x,7.5,x,x,x,5.3
CS(=O)(=O)c1ccc(NC(=O)c2cccc(-n3cnnn3)c2)cc1,2.0,13.9,-12.7,-4.0,4.2,-8.8
CCc1ccccc1NC(=O)c1sc2nc(C)cc(C)c2c1N,1.8,-315.7,15.8,8.6,66.8*,8.3
Cc1ccc(OCC(=O)N/N=C\c2c(C)n(C)c3ccccc23)c([N+](=O)[O-])c1,5.6,24.9,0.2,-4.1,60.5*,9.0
CN1CCC/C1=C/C=C1\SC(=S)NC1=O,x,82.3*,x,x,3.2,1.9
CC1CCC(NC(=O)C(=O)Nc2ccc3c(c2)OCO3)CC1 (stereo unspecified),22.4,10.4,-1.3,1.8,49.4*,8.5
CC(C)(C)NC(=O)CN(Cc1ccc2c(c1)OCO2)C(=O)CNC(=O)c1cccs1,-3.3,x,-0.4,-16.2,2.0,x
SMILES,SENP7 inh,SENP8 block-1,SENP8 block-2,SENP6 inh,AHR activator,EBI2 block
O=C(CCS(=O)(=O)c1ccc(F)cc1)Nc1nc(-c2ccccn2)cs1,5.7,4.1,-0.3,-10.8,6.9,-14.1
CC(=O)Nc1nc2c(ccc3ccccc32)s1,6.3,4.6,-4.5,3.8,36.8,-0.8
O=C1N=C(N2CCCC2)S/C1=C\c1ccccc1,9.9,31.6,-1.9,9.4,-4.5,0.2
Cc1ccc2nc(SCC3CCCCO3)[nH]c2c1 (stereo unspecified),-14.9,12.4,-12.6,4.5,50.8*,2.2
Cc1cc(=O)oc2cc(OCC(O)Cn3ccnc3)ccc12 (stereo unspecified),2.8,-215.9,9.6,8.8,52.4*,-3.0
Cc1cccc(NC(=S)NC2CC3CCCC(C2)N3Cc2ccccc2)c1C (stereo unspecified),-1.7,10.4,-3.8,-3.4,3.9,0.0
COc1ccc(-c2cc(C(F)(F)F)c3c(N)c(C(=O)NCCSC)sc3n2)cc1,1.9,-486.6,16.2,14.0,61.6*,15.3
CC(NC(=O)COC(=O)c1c[nH]c2ccccc12)c1ccccc1 (stereo unspecified),-4.2,17.0,-9.1,-22.5,55.9*,3.9

# Source: PubChem
